The full ranking holds about 2,300 compounds; the median of “plate-normalized OD600 growth (mean of duplicates)” is about 0.29, and the lowest 2% start at about 0.22. The full list was thinned out, with the lowest values kept by preference.
System: Escherichia coli BW25113
Test: plate-normalized OD600 growth (mean of duplicates) (OD600 (normalized)); higher = more growth (less inhibition)
Settings: 10 µM
Protocol: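 E. coli BW25113 in LB (100 µl, 96-well, no shaking) was exposed to 10 µM of each compound from a ~30,000-member library and grown at 37°C for 24 h or 15°C for 48 h, in duplicate. Growth was read as OD600 and the duplicate ODs were normalized across screening plates to correct plate-to-plate variation. Hits were >3σ below the mean OD600 at 15°C and <2σ below the mean at 37°C.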

Row | SMILES | plate-normalized OD600 growth (temperature: 15°C, 48 h) | plate-normalized OD600 growth (temperature: 37°C, 24 h)
1 | COc1c(Cl)cnc(Cl)c1C(N)=O | 0.265 | 0.636
2 | NS(=O)(=O)c1ccc(CCn2c(-c3ccc(S(=O)(=O)N4CCCC4)cc3)csc2=Nc2cccc(C(F)(F)F)c2)cc1 | 0.257 | 0.65
3 | COc1ccccc1N=C(N)SCc1ccccc1 | 0.236 | 0.606
4 | O=C1c2cccc3c(SCCO)ccc(c23)C(=O)N1CCc1ccccn1 | 0.265 | 0.634
5 | O=C(NC(=S)Nc1ccc(Cc2ccncc2)cc1)c1cccc2ccccc12 | 0.259 | 0.614
6 | CCCc1ccc(OCC(=O)NNC(=S)Nc2ccccc2)cc1 | 0.244 | 0.618
7 | O=c1[nH]nc(-c2ccc(N3CCN(CCO)CC3)c([N+](=O)[O-])c2)c2ccccc12 | 0.242 | 0.616
8 | CCC/C=N/NC(=O)c1ccc(N2CCCC2=O)cc1 | 0.26 | 0.647
9 | O=C(CC1CCC1)Nc1cc(Cl)ccc1Cl | 0.256 | 0.619
10 | Cc1ccc(NC(=O)Nc2ccc(C)c(NC(=O)Nc3ccc(C)cc3)c2)cc1 | 0.242 | 0.578
